Experimental data reported in PubChem BioAssay (EPA / NIEHS).
Inconclusive results are not listed. Activity calls are given as the source filed them. The calls were made as follows: active = hit-call score of the fitted dose curve at least 0.9, where 1 is the maximum; inconclusive = response in the unintended direction; inactive = score below 0.9.

Experiments:
[1] = target: human Matrix Metalloproteinase-9 (MMP9), MMP9 (gene 4318) (UniProt P14780); assay: NVS_ENZ_hMMP9: NovaScreen (NVS) Enzymatic Assay for human Matrix Metalloproteinase-9 (MMP9) (AID 2283190);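 also: cell-free recombinant MMP9 protease activity read by fluorescent substrate signal; active means inhibition seen as loss of fluorescence signal versus DMSO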
How it was run: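 Cell-free fluorescence-intensity enzyme activity assay using extracted protein, read 1 h after dosing. Loss of signal versus DMSO baseline indicates inhibition; primary screen in duplicate at 25 uM, actives followed up in concentration series.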

[2] = target: human Phosphodiesterase 5 (PDE5), PDE5A (gene 8654) (UniProt O76074); assay: NVS_ENZ_hPDE5: NovaScreen (NVS) Enzymatic Assay for human Phosphodiesterase 5 (PDE5) (AID 2283194)
How it was run: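 Recombinant human PDE5 with specific substrate, read 1 h after dosing by fluorescence with electrophoretic mobility-shift separation of substrate and product. Initial single-concentration duplicate screen at 25 uM, actives followed in concentration series; loss of activity versus DMSO.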

[3] = target: human Phosphodiesterase 10 (PDE10), PDE10A (gene 10846) (UniProt Q9Y233); assay: NVS_ENZ_hPDE10: NovaScreen (NVS) Enzymatic Assay for human Phosphodiesterase 10 (PDE10) (AID 2283195)
How it was run: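 Recombinant human PDE10 with fluorescent substrate, 1 h, product separated by electrophoretic mobility shift. Loss of enzyme activity fitted against DMSO; initial screen 25 uM in duplicate, actives run to 50 uM maximum.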

[4] = target: human Phosphoinositide 3-kinase alpha (PI3Ka), PIK3CA (gene 5290) (UniProt P42336); assay: NVS_ENZ_hPI3Ka: NovaScreen (NVS) Enzymatic Assay for human Phosphoinositide 3-kinase alpha (PI3Ka) (AID 2283196)
How it was run: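 Enzyme activity as fluorescence after mobility-shift separation of substrate and product, 1 h reaction, recombinant human PI3Kα; concentration-response to 50 uM max for chemicals passing a 25 uM duplicate screen.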

[5] = target: human p21 Activated Kinase 4 (PAK4), PAK4 (gene 10298) (UniProt O96013); assay: NVS_ENZ_hPAK4: NovaScreen (NVS) Enzymatic Assay for human p21 Activated Kinase 4 (PAK4) (AID 2283189)
Procedure: (§1) NVS_ENZ_hPAK4 is a biochemical, single-readout assay that uses extracted gene-proteins in a cell-free assay. Measurements were taken 1 hour after chemical dosing in a 384-well plate.NVS_ENZ_hPAK4 is one of one assay component(s) measured or calculated from the NVS_ENZ_hPAK4 assay. It is designed to make measurements of enzyme activity, a form of enzyme reporter, as detected with fluorescence intensity signals by Fluorescence and electrophoretic mobility shift technology.Data from the assay component NVS_ENZ_hPAK4 was analyzed into 1 assay endpoint. This assay endpoint, NVS_ENZ_hPAK4, was analyzed in the positive analysis fitting direction relative to DMSO as the negative control and baseline of activity. Using a type of enzyme reporter, loss-of-signal activity can be used to understand changes in the enzymatic activity as they relate to the gene PAK4. Furthermore, this assay endpoint can be referred to as a primary readout, because this assay has produced multiple assay endpoints where this one serves a enzymatic activity function. To generalize the intended target to other relatable targets, this assay endpoint is annotated to the kinase intended target family, where the subfamily is serine/threonine kinase.
Binding assays used specific radioligands (tritiated, iodinated) with non-radioactive competitive displacement ligands in agonist or antagonist protocols (as indicated) and various reference compounds and inhibitors to titrate specific binding to receptors and transporters. Most enzyme assays (CYPs, kinases, phosphatases, proteases, HDACs) used recombinant protein and specific substrates (fluorescence mostly, some colorimetric and radioactive) and inhibitors, followed by a biochemical separation of substrate and product. All assays for the biochemical HTS were initially run in duplicate at a single concentration (10 uM for CYP450 assays and 25 uM for all others). […] Each assay was run with positive and negative controls, and concurrent controls on every plate. […]

[6] = target: human Phosphodiesterase 4A1 (PDE4A1), PDE4A (gene 5141) (UniProt P27815); assay: NVS_ENZ_hPDE4A1: NovaScreen (NVS) Enzymatic Assay for human Phosphodiesterase 4A1 (PDE4A1) (AID 2283191)
How it was run: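 Cell-free recombinant human PDE4A1 with fluorescent substrate; product separated by electrophoretic mobility shift, 1 h. Screened at 25 uM, then up to 50 uM in concentration-response; loss of signal fitted against DMSO.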

[7] = target: human NIMA (Never In Mitosis Gene A)-Related Kinase 2 (NEK2), NEK2 (gene 4751) (UniProt P51955); assay: NVS_ENZ_hNEK2: NovaScreen (NVS) Enzymatic Assay for human NIMA (Never In Mitosis Gene A)-Related Kinase 2 (NEK2) (AID 2283188)
Procedure: as §1, with “NVS_ENZ_hNEK2” for “NVS_ENZ_hPAK4”, “plate.NVS_ENZ_hNEK2” for “plate.NVS_ENZ_hPAK4”, “NVS_ENZ_hNEK2,” for “NVS_ENZ_hPAK4,”, “NEK2.” for “PAK4.”, “kinase. […]” for “kinase.”

[8] = target: human Matrix Metalloproteinase-3 (MMP3), MMP3 (gene 4314) (UniProt P08254); assay: NVS_ENZ_hMMP3: NovaScreen (NVS) Enzymatic Assay for human Matrix Metalloproteinase-3 (MMP3) (AID 2283185)
How it was run: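 Cell-free recombinant human MMP3 activity, fluorescence intensity read 1 h after dosing. Primary screen duplicate at 25 uM, actives retested in concentration series; loss of signal vs DMSO baseline.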

[9] = target: human Mitogen- and Stress-activated Protein Kinase-1 (Msk1), RPS6KA5 (gene 9252) (UniProt O75582); assay: NVS_ENZ_hMsk1: NovaScreen (NVS) Enzymatic Assay for human Mitogen- and Stress-activated Protein Kinase-1 (Msk1) (AID 2283187)
How it was run: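 Recombinant kinase with fluorescent substrate; product separated by electrophoretic mobility shift, read 1 h after dosing. Screened in duplicate at 25 uM; hits (e.g. ≥30% inhibition) tested in concentration–response up to 50 uM. DMSO baseline.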

[10] = target: cAMP-dependent protein kinase catalytic subunit alpha (Homo sapiens) (UniProt P17612); assay: NVS_ENZ_hPKA: NovaScreen (NVS) Enzymatic Assay for human Protein Kinase A (PKA) (AID 2283192)
How it was run: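 Recombinant human PKA with specific fluorescent substrate, product separated by electrophoretic mobility shift, read 1 h after dosing. Primary screen at 25 uM in duplicate; actives then run in concentration-response up to 50 uM, activity relative to DMSO.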

human Phosphodiesterase 10 (PDE10), PDE10A (gene 10846), sequence (Q9Y233 whole entry, looked up): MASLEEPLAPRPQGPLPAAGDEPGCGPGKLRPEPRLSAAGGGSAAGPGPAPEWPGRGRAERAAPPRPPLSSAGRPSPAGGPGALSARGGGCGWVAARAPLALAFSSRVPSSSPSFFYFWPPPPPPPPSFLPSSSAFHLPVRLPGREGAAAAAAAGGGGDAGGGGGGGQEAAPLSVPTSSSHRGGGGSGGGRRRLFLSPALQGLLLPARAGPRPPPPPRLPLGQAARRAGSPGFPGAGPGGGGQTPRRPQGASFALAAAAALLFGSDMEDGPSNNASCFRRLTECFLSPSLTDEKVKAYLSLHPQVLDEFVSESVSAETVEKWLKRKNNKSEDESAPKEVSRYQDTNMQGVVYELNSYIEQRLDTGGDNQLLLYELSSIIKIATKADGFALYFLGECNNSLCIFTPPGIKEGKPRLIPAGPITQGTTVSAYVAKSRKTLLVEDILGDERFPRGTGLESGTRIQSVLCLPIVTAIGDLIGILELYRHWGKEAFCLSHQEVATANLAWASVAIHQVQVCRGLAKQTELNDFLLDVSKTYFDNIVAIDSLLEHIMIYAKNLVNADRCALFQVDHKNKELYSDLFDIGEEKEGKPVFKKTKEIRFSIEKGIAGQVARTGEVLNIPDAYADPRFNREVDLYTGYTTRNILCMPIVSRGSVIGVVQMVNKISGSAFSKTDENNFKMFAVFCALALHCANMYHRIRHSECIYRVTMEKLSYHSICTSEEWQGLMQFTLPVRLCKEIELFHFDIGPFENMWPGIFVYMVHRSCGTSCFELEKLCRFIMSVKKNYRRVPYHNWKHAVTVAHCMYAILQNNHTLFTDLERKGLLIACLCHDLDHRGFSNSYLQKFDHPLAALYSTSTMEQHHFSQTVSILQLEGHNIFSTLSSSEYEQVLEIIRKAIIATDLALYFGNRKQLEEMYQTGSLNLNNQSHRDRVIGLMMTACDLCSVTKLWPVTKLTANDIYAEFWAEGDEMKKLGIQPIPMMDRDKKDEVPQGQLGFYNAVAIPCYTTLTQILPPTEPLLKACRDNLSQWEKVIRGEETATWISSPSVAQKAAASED
human Phosphodiesterase 4A1 (PDE4A1), PDE4A (gene 5141), sequence (P27815 whole entry, looked up): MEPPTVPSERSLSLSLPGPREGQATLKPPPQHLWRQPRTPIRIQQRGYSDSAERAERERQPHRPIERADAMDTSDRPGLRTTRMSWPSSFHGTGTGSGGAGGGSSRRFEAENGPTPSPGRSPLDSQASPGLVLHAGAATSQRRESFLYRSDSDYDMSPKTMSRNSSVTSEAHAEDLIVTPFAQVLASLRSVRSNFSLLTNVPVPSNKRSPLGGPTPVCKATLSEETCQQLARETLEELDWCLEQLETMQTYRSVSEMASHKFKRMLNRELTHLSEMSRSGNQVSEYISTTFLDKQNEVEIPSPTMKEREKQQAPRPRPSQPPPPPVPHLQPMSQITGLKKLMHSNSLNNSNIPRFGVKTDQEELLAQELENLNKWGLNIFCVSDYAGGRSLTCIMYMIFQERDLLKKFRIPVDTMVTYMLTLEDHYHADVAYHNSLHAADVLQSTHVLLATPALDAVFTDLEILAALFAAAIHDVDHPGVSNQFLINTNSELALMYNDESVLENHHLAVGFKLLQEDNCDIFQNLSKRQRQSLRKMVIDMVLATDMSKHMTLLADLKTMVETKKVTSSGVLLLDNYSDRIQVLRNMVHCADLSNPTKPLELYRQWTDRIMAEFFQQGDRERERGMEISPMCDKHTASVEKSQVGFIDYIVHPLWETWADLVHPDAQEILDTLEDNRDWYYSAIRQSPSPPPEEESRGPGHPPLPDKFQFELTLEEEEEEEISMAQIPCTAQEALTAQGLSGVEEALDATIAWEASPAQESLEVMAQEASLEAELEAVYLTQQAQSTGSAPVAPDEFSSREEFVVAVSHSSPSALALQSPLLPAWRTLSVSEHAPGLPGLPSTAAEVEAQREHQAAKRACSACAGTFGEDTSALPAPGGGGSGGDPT
human p21 Activated Kinase 4 (PAK4), PAK4 (gene 10298), sequence (O96013 whole entry, looked up): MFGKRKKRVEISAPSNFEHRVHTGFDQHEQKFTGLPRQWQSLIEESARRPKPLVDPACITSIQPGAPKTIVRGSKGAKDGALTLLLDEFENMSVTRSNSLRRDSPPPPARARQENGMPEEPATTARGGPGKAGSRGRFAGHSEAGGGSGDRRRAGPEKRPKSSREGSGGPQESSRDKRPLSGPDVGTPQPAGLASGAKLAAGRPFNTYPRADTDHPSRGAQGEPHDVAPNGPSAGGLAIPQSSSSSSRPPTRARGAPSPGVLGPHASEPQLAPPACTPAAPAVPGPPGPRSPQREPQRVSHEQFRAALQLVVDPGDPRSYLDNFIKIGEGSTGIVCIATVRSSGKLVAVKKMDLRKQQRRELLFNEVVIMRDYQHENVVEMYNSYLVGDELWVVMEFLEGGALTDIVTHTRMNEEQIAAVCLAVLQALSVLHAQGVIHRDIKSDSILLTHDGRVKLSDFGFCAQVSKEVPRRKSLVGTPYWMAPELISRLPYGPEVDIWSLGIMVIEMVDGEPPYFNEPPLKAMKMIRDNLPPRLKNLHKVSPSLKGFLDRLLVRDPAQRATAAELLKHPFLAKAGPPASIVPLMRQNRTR
human Matrix Metalloproteinase-9 (MMP9), MMP9 (gene 4318), sequence (P14780 whole entry, looked up): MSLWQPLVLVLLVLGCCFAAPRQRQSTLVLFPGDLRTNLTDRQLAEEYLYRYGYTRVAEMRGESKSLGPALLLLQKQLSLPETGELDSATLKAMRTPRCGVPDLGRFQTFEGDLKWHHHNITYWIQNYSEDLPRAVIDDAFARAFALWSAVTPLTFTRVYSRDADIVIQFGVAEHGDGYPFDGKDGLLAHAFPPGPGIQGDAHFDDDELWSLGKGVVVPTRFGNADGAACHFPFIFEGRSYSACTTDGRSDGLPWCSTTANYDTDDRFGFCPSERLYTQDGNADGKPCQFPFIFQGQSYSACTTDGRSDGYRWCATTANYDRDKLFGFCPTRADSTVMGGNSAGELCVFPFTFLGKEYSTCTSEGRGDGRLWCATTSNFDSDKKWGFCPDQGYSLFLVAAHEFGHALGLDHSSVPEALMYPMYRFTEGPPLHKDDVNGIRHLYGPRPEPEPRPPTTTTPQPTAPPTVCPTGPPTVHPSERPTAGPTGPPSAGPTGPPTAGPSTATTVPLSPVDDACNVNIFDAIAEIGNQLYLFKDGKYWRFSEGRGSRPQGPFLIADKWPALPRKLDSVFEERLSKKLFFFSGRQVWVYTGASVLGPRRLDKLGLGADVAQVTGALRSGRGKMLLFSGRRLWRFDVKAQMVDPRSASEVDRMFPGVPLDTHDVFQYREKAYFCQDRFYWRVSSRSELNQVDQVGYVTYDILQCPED
human Mitogen- and Stress-activated Protein Kinase-1 (Msk1), RPS6KA5 (gene 9252), sequence (O75582 whole entry, looked up): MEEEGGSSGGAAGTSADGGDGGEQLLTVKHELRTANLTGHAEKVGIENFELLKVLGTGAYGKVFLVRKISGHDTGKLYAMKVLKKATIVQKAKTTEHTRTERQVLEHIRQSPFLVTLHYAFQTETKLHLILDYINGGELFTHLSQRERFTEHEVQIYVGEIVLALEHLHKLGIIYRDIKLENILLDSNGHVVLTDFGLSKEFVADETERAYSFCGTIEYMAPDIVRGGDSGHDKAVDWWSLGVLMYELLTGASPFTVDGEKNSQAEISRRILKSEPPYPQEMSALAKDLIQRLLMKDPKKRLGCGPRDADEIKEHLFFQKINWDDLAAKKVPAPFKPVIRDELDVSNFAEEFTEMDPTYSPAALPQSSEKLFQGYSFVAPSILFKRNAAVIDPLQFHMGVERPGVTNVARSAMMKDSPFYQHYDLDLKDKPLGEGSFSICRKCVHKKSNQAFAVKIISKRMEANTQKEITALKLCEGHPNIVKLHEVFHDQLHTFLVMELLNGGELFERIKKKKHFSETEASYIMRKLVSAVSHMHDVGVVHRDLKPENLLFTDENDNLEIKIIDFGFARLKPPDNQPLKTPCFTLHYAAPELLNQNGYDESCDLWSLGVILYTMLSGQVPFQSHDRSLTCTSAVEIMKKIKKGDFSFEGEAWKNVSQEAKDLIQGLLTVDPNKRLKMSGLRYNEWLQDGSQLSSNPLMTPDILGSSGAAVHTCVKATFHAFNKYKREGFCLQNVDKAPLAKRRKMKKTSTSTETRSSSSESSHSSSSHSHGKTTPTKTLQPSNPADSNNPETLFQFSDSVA
human NIMA (Never In Mitosis Gene A)-Related Kinase 2 (NEK2), NEK2 (gene 4751), sequence (P51955 whole entry, looked up): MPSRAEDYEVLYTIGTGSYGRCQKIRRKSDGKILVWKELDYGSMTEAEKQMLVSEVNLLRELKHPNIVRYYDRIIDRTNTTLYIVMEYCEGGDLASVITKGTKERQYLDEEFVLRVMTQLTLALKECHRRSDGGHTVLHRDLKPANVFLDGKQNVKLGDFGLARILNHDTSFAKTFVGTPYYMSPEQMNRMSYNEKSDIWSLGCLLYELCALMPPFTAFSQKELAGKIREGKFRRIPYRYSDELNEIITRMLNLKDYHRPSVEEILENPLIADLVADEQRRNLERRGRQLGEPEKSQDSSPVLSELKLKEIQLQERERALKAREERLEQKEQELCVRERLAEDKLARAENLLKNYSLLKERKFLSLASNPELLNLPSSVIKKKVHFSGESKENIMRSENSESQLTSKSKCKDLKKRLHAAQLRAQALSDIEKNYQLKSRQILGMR
human Matrix Metalloproteinase-3 (MMP3), MMP3 (gene 4314), sequence (P08254 whole entry, looked up): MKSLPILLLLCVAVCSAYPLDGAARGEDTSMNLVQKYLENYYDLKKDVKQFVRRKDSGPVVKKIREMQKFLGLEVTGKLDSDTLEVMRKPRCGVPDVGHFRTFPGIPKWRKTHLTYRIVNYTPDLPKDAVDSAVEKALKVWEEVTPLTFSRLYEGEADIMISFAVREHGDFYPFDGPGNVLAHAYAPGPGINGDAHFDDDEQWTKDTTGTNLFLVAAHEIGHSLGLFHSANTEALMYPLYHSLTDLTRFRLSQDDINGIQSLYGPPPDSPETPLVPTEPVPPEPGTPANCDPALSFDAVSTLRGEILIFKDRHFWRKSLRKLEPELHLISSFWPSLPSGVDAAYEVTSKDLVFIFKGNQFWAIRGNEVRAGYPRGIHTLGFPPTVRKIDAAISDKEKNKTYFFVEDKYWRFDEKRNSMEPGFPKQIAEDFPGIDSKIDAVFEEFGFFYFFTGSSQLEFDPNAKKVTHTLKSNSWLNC

CC(C)C(=O)OCC(C)(C)C(OC(=O)C(C)C)C(C)C (stereo not given)
outcome [1]: inactive
outcome [2]: inactive
outcome [3]: inactive
outcome [4]: inactive

CCC(C)(c1ccc(O)cc1)c1ccc(O)cc1
outcome [2]: inactive

Oc1c(Cl)c(Cl)c(Cl)c(Cl)c1Cl
outcome [2]: inactive

C[C@]12CCC(=O)C=C1CC[C@@H]1[C@@H]2CC[C@]2(C)C(=O)CC[C@@H]12
AC50 [2]: 12.3 µM (active)

CN(C)CCO
outcome [5]: inactive

Cc1cc2c3c(c1)C(c1ccccc1)=N[C@@H](NC(=O)c1ccncc1)C(=O)N3CC2
AC50 [6]: 1.36 µM (active)
AC50 [2]: 3.87 µM (active)
AC50 [3]: 5.66 µM (active)

c1cc2ccc3cccc4ccc(c1)c2c34
outcome [7]: inactive

CO/C=C(/C(=O)OC)c1ccccc1COc1cccc(C(F)(F)F)n1
outcome [8]: inactive
outcome [1]: inactive

CCCN(CCC)N=O
outcome [6]: inactive
outcome [2]: inactive

CC1=C2C[C@H]3[C@@H](CC=C4C[C@@H](O)CC[C@@]43C)[C@@H]2CC[C@]12O[C@@H]1C[C@H](C)CN[C@H]1[C@H]2C
AC50 [9]: 19 µM (active)
outcome [5]: inactive
outcome [6]: inactive
outcome [10]: inactive
outcome [3]: inactive
outcome [4]: inactive

O=C(O)C(F)(F)C(F)(F)C(F)(F)C(F)(F)C(F)(F)C(F)(F)C(F)(F)C(F)(F)C(F)(F)F
AC50 [8]: 12.5 µM (active)

ClC1=C(Cl)[C@]2(Cl)[C@@H]3[C@H]4C[C@H]([C@@H]5O[C@H]45)[C@@H]3[C@@]1(Cl)C2(Cl)Cl
outcome [5]: inactive

O=C(O)C(F)(F)C(F)(F)C(F)(F)C(F)(F)C(F)(F)C(F)(F)C(F)(F)C(F)(F)F
outcome [9]: inactive
AC50 [7]: 40.7 µM (active)
outcome [10]: inactive
outcome [2]: inactive

ClC(Cl)=C(c1ccc(Cl)cc1)c1ccc(Cl)cc1
outcome [2]: inactive

CCNc1nc(NC(C)C)nc(SC)n1
AC50 [6]: 2.15 µM (active)
AC50 [2]: 17.4 µM (active)

O=S(=O)(O)C(F)(F)C(F)(F)C(F)(F)C(F)(F)C(F)(F)C(F)(F)F
outcome [6]: inactive
outcome [2]: inactive
outcome [3]: inactive

CCSC(=O)N(CC)C1CCCCC1
outcome [9]: inactive

Cc1ccc(O)c(C)c1
AC50 [2]: 37.4 µM (active)

Sc1ccccc1
AC50 [1]: 4.12 µM (active)

N#Cc1ccc(N(CC(N)=O)CC(F)(F)F)cc1C(F)(F)F
outcome [2]: inactive

O=C(O)C(F)(F)C(F)(F)C(F)(F)C(F)(F)C(F)(F)F
outcome [3]: inactive

CCCCCCCCCc1ccc(O)cc1
outcome [1]: inactive
